GLD-1 TGE inh: GLD-1/TGE RNA complex disruptors, primary screen, biochemical, fluorescence polarization | purified GLD-1 + fluorescein TGE RNA | inhibition, % at 5.96 µM | Female germline-specific tumor suppressor gld-1 (Caenorhabditis elegans), Q17339 | 320,000 tested, 0.44% active;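 active means percent inhibition above a per-plate cutoff, the plate mean of test compounds plus 3 SD, cut at about 30% in these data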
Target sequence (Q17339 whole entry, looked up): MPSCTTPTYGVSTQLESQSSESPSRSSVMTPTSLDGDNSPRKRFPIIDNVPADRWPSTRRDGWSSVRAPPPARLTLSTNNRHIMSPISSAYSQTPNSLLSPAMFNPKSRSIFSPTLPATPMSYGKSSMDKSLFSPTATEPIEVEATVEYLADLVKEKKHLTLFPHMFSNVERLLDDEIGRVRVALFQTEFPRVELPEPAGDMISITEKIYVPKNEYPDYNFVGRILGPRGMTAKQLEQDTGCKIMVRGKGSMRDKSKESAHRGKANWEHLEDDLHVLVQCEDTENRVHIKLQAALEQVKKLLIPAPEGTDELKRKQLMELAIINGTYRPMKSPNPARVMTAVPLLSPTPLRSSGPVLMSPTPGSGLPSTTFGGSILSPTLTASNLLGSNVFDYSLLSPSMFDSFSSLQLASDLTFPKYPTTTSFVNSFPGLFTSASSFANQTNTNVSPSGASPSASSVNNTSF
Mcl-1 Bim block: inhibitors of Bim peptide binding to Mcl-1, primary screen, biochemical, bead-based flow cytometry, multiplex. inhibition, % at 10 µM. 190,000 tested, 0.1% active. Induced myeloid leukemia cell differentiation protein Mcl-1 (Homo sapiens), Q07820. Bim peptide-Mcl-1 binding; in the data active means inhibition above about 40%
MCL1 BIM primary: inhibitors of MCL1 binding to BIM-BH3, primary screen, biochemical, fluorescence polarization. Induced myeloid leukemia cell differentiation protein Mcl-1 (Homo sapiens), Q07820. GST-MCL1 / FITC-Bim-BH3 fluorescence polarization. inhibition, % at 10.9 µM. 320,000 tested, 0.68% active. AID 2057, 2009;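 active means inhibition above the mean inhibition of all tested compounds plus 3 SD, set per campaign, cut at about 40% in these data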;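 further: higher means more loss of mP so more displacement of Bim peptide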
BCLXL inh: inhibitors of human Bcl-xL, primary screen, biochemical, fluorescence polarization, HTS; Bcl-2-like protein 1 (Homo sapiens), Q07817; GST-Bcl-xL / FITC-Bim BH3 peptide fluorescence polarization; inhibition, % at 10.9 µM; 320,000 tested, 0.7% active;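 active means inhibition above the mean of all tested compounds plus 3 SD, cutoff set per campaign, cut at about 30% in these data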;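 further: inhibitors lower millipolarization by displacing the labeled peptide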
Mcl1-Bid inh: Mcl-1/Bid binding inhibitors, primary screen, biochemical, TR-FRET, 1536-well | 220,000 tested, 0.97% active | AID 1021, 2008 | inhibition, % at 21.7 µM | TR-FRET Mcl-1/Bid-Dy647 peptide binding;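 active means compounds that cut the binding signal by more than half at the single screening dose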;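 further: His-tagged Mcl-1 with europium anti-His antibody binding Bid BH3 peptide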
Mcl1 Noxa PPI: Mcl-1/Noxa binding inhibitors, primary screen, biochemical, TR-FRET, 1536-well; 220,000 tested, 1.5% active; inhibition, % at 21.7 µM; Induced myeloid leukemia cell differentiation protein Mcl-1 (Homo sapiens), Q07820; TR-FRET Mcl-1/Noxa peptide binding, 2 h;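 active means compounds that cut the protein-peptide binding signal by more than 50% relative to plate controls in a single-dose test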;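 further: His-tagged Mcl-1 with rhodamine Noxa BH3 peptide and terbium anti-His antibody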
Numbers stand for hits; - = inactive; . = not tested or not shown; ! = not active in a repeat. Rows were chosen to be rich in hits. Some 2.3% of all compounds tested hit in one or more screens of this group.

SMILES	GLD-1 TGE inh	Mcl-1 Bim block	MCL1 BIM primary	BCLXL inh	Mcl1-Bid inh	Mcl1 Noxa PPI
O=C(C1=C[C@@H](c2ccc(Br)cc2)C[C@@H](OCCCCO)O1)N1CCN(Cc2ccccc2)CC1	-	-	-	-	-	-
CCOc1cc(C2CC(=O)NC(SCC)=C2C#N)ccc1O (stereo unspecified)	-	-	-	-	-	-
CC1=Nc2cc(C(=O)O)ccc2Sc2ccc(Br)cc21	-	-	-	-	-	57
COc1ccccc1/C=N/N1C(=O)c2cccc3cccc(c23)C1=O	-	-	-	43	-	-
C/C(=C\c1ccco1)C1C(C#N)=C(N)Oc2n[nH]c(-c3ccccc3)c21 (stereo unspecified)	-	-	-	-	-	69.2
CCCCN(C)C(=S)Nc1ccsc1C(=O)OC	-	-	-	-	-	-
CN1/C(=C\C=O)C(C)(C)c2ccccc21	-	-	-	-	-	-
CCCC(=O)Nc1ccc2nc(SCC(=O)N3CCCC3)sc2c1	-	-	-	-	-	-
CC1CCCN(C(=O)c2ccc(S(=O)(=O)Nc3ccccc3Cl)cc2)C1 (stereo unspecified)	-	.	-	36.2	.	.
CCNC(=O)c1ccccc1NC(=O)C1CC(=O)N(C(C)C)C1 (stereo unspecified)	-	.	-	-	.	.
O=C(NCc1ccc2c(c1)OCO2)c1cc2c(s1)CSC2	-	-	-	-	-	-
Cc1cc(OCC(=O)NCCCN2CCCC2=O)c2c(C)c(C)c(=O)oc2c1	-	.	-	-	.	.
CCCc1[nH]nc2c1C1(CCN(C(=O)OCc3ccccc3)CC1)C(C#N)=C(N)O2	-	-	-	-	-	-
N#C/C(=C\c1ccc(O)c(O)c1)C(=O)Nc1ccccc1	-	.	-	-	.	.
CCOc1ccc(N2CC(O)=C(c3nc4ccccc4c(=O)[nH]3)C2=N)cc1	-	-	-	-	57	-
C/C(=C\c1ccco1)C1C(C#N)=C(N)Oc2n[nH]c(-c3ccc(C)cc3)c21 (stereo unspecified)	-	-	-	-	-	-
NC(=O)[C@@H]1CCCN1Cc1c(C(=O)N2CCc3ccccc3C2)nc2ccc(Cl)cn12	35.6	.	43.2	41.2	.	.
O=C(Nc1ccc2c(c1)nc1n2CCN(C2CCCCC2)C1)c1ccco1	.	.	.	.	-	84
CC(=O)c1ccc2c(c1)C1C=CCC1C(c1ccncc1)N2 (stereo unspecified)	-	-	-	-	-	51
COCCn1c(N)c(N(Cc2ccccc2)C(=O)COc2ccccc2F)c(=O)[nH]c1=O	-	.	-	-	.	.
COc1ccc(C(=O)NCc2ccc3c(c2)cc(C)n3C)cc1	-	-	-	-	-	-
COc1ccc(N/C=C(\C=C\C#N)S(=O)(=O)c2ccccc2)cc1	-	.	-	-	.	.
CC(=O)c1ccc(NC(=O)Nc2ccncc2)cc1	-	-	-	-	-	-
CN1C(=O)N(CC(=O)Nc2sccc2C(N)=O)C(=O)C12CCCCC2	-	.	-	-	.	.
Cc1ccc(NC2=C(NC(=O)c3ccccc3)C(=O)c3ccccc3C2=O)cc1Cl	-	-	-	-	-	86.5
SMILES	GLD-1 TGE inh	Mcl-1 Bim block	MCL1 BIM primary	BCLXL inh	Mcl1-Bid inh	Mcl1 Noxa PPI
CC(=O)c1cc(CCC(=O)NC2CCCCCC2)oc1C	-	.	-	-	.	.
Cc1ccc(NS(=O)(=O)c2c(C(=O)N3CCCCCC3)c(C)n(C)c2C)c(C)c1	-	.	-	-	.	.
CN1C(=O)/C(=C/c2coc3ccc(O)cc3c2=O)SC1=S	-	.	-	-	-	53.8
CCCCNc1nnc(SCC(=O)c2c(N)n(C3CC3)c(=O)[nH]c2=O)s1	-	.	.	.	.	.
O=c1[nH]c(/C=C/c2ccccc2[N+](=O)[O-])nc2ccccc12	-	-	-	-	53.5	-
Nc1[nH]c(=O)ncc1F	-	-	-	-	57.5!	-
Cc1nc2sc(C(c3cccs3)N3CCOCC3)c(O)n2n1 (stereo unspecified)	-	-	-	-	75.9	-
O=C(CCCN1C(=O)S/C(=C/C=C/c2ccccc2)C1=O)Nc1ccc(C(=O)O)cc1	-	.	-	-	.	.
Cn1cccc1C(=O)NNC(=O)COc1ccccc1Cl	-	.	-	-	.	.
S=c1[nH]nc(-c2cccs2)n1/N=C/c1c(Cl)cccc1Cl	-	-	-	-	-	56
CC(Sc1nc2sc3c(c2c(=O)n1-c1ccccc1)CCCC3)C(=O)O (stereo unspecified)	-	.	-	-	-	-
Cc1ccc(N2C(=O)CSC2c2cccnc2)c(Cl)c1 (stereo unspecified)	-	.	-	-	-	-
Cc1ccc(-n2[nH]c(C)c(C=Nc3ccc(S(=O)(=O)Nc4nccs4)cc3)c2=O)cc1C	-	-	-	-	-	60.7
CCN(CC)c1ccc(NC(=O)CCCOc2cccc(C)c2)cc1	.	-	.	.	-	77
CC(=O)CC1(C)OC(N)=C(C#N)C1(C#N)C#N (stereo unspecified)	56.8	-	-	45.4	.	.
COc1ccc(Cl)cc1S(=O)(=O)NC(C)C(=O)NCc1ccc2c(c1)OCO2 (stereo unspecified)	-	.	-	-	.	.
O=C(c1ccc(O)cc1)c1ccc(O)cc1O	-	.	-	-	-	-
CN1CCc2c(sc(NC(=O)c3ccc(S(=O)(=O)N4CCc5ccccc54)cc3)c2C(N)=O)C1	-	.	-	-	-	51.8
COc1ccc(-n2cccc2/C=C2/NC(=O)N(c3cccc(Cl)c3)C2=O)cc1	-	-	-	-	-	-
O=C(CN1C(=O)S/C(=C\C=C\c2ccccc2)C1=O)Nc1ccc(O)cc1	-	-	-	-	-	54.8
Cc1cccc(Nc2nc3c(S(=O)(=O)c4ccccc4)nnn3c3ccccc23)c1	-	-	-	-	57	-
O=C(NCCN1CCOCC1)c1cc(Cl)ccc1[N+](=O)[O-]	-	73.0	-	-	-	-
Cc1ccc2cc(/C=N/NC(=O)c3ccccc3O)c(Cl)nc2c1	-	-	-	-	-	63.7
CN1C(=O)c2ccc(N(C)C)cc2C1=O	-	-	-	-	-	-
O=C(Nc1nnc(-c2ccco2)s1)C1CCN(S(=O)(=O)c2ccc(Cl)cc2)CC1	-	-	-	-	.	.
